# Reference: PubChem BioAssay AID588382 (National Center for Advancing Translational Sciences (NCATS), 2011)
# Hit rate of the full screen: of about 1,300 compounds, about 150 (12%) were called active. Roughly 30% stayed inconclusive and do not appear here. The entries come from a sample that favours actives as a whole. Unmarked numbers belong to inactive results. Calls follow the shape of the dose curve; as a rule, active = well fitted cell-killing curve with a large enough effect; inconclusive = small, poorly fitted or top-dose-only effect, or effect the other way; inactive = flat fitted curve, though single readings scatter.
# Experiment: qHTS of small molecules that selectively kill Giardia lamblia: Hit Validation in HepG2 cytotox;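 also: compound exposure lasted overnight at 37 deg C; nearly all actives have a fitted effect of over 55% in size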;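 as to activity change, negative = cytotoxicity: viability measured as cellular ATP by ATPLite luminescence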
# Settings: cell viability; Potency: HepG2 cytotoxicity; series mostly up to 38.3 µM; activity change, negative = cytotoxicity: at the top concentration
# Method in brief: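 HepG2 cells seeded and incubated overnight at 37 deg C, then 23 nL compound added by pintool and incubated overnight at 37 deg C. Viability read as ATP luminescence with ATPLite after 15 min at room temperature.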
# % is scaled to controls: 0 for no effect and ±100 for the full control effect; potency is read from the fitted curve at half-maximal effect.
Compound,"activity change, negative = cytotoxicity",Potency
Cc1cnc([N+](=O)[O-])n1CCOC(=O)NC(=O)c1ccccc1Cl,18%,
O=C(Nc1cccc(S(=O)(=O)N2CCCCC2)c1)c1ccc([N+](=O)[O-])o1,,11.7 µM (active)
CC(=O)NC(Cc1ccc(F)cc1)C(=O)NC1CCN(c2ncccc2[N+](=O)[O-])CC1 (stereo unspecified),8.79%,
COc1ccccc1Nc1cc(C)nc2c(C)ccc([N+](=O)[O-])c12,4.71%,
O=c1c(-c2cccc([N+](=O)[O-])c2)[n+]([O-])c2ccccc2n1O,15.3%,
Cc1ccc(-c2csc(NC(=O)c3ccc([N+](=O)[O-])o3)n2)cc1,,11.7 µM (active)
COc1cc2nc(N3CCCCC3)nc(NC3CCN(Cc4ccccc4)CC3)c2cc1OC,,2.93 µM (active)
CCN(CC)S(=O)(=O)c1cccc(N=Nc2c(O)c3ccccc3oc2=O)c1,3.89%,
O=C(CNc1ccc2ccccc2c1)N/N=C/c1ccc([N+](=O)[O-])o1,19.9%,
FC(F)(F)c1ccc2c(c1)N1CCCC1CN2 (stereo unspecified),0.308%,
CN(C)CCCN=c1cc(-c2ccccc2)oc2ccc(Cl)cc12,-8.36%,
CC(NC(=O)COc1cccnc1[N+](=O)[O-])c1ccc(F)cc1 (stereo unspecified),20.7%,
Cc1ccc(OCc2ccc([N+](=O)[O-])cc2)c([N+](=O)[O-])n1,11.6%,
CCOC(=O)c1c(C)[nH]c(C)c1S(=O)(=O)N1CCN(c2ccc([N+](=O)[O-])cc2)CC1,10.8%,
O=C(COc1cccnc1[N+](=O)[O-])Nc1c(Cl)cccc1Cl,5%,
COC(=O)Nc1nc2ccc(Sc3ccccc3)cc2[nH]1,0.0974%,
[O-][n+]1c2ccccc2c2n1CCN=C2c1ccc(Cl)cc1,1.04%,
Nc1ncnc2c1ncn2C1O[C@H](CO)[C@@H](O)[C@@H]1O (stereo partly specified),12.7%,
Cc1cc2[nH]c3c(c[n+](C)c4ccccc34)c2cc1C,,3.29 µM (active)
O=c1c([N+](=O)[O-])cccn1Cc1ccccc1Cl,1.04%,
O=[N+]([O-])c1ccc(/C=N/n2c(CO)nc3ccccc32)s1,-18.8%,
COc1ccc(-n2nc([N+](=O)[O-])c(=NCc3cccnc3)n2O)cc1,11.3%,
O=[N+]([O-])c1ccccc1S(=O)(=O)Oc1ccccc1/C=N/n1cnnc1,-19%,
Cc1ccc(CN=c2c([N+](=O)[O-])nn(-c3ccc(Cl)cc3)n2O)cc1,3.22%,
Cc1cc2ccccn2c1C(=O)c1ccc([N+](=O)[O-])cc1[N+](=O)[O-],12.4%,
CC(C)(C)[C@H](N)C(=O)N[C@H]1CCC2C3CC=C4C[C@@H](O)CC[C@]4(C)C3CC[C@@]21C (stereo partly specified),,2.33 µM (active)

Compound,"activity change, negative = cytotoxicity",Potency
O=C(N/N=C\c1ccc([N+](=O)[O-])s1)c1cncc(Br)c1,,7.36 µM (active)
O=C(c1ccc([N+](=O)[O-])o1)N1CCN(c2nc3ccc(F)cc3s2)CC1,-10.1%,
CCC(=O)N1CCN(c2ccc(Cl)cc2NC(=O)c2ccc([N+](=O)[O-])o2)CC1,13%,
O=c1/c(=C/c2ccc(O)c([N+](=O)[O-])c2)sc2nc3ccccc3n12,-5.62%,
O=[N+]([O-])c1ccc(CN2CCN(c3ccc(F)cc3)CC2)o1,16.3%,
O=[N+]([O-])c1nn(-c2ccc(Cl)cc2)n(O)c1=NCc1ccncc1,15.3%,
O=C(CSc1ccsc1[N+](=O)[O-])NCCc1ccccc1,14.4%,
Cc1cc(C(=O)COc2cccnc2[N+](=O)[O-])c(C)n1Cc1ccco1,10%,
O=C(COc1cccnc1[N+](=O)[O-])Nc1ccc2c(c1)OCO2,2.74%,
CC(=O)N1CCc2c(sc(NC(=O)c3ccc([N+](=O)[O-])o3)c2C#N)C1,,3.29 µM (active)
O=[N+]([O-])c1cc(C(F)(F)F)ccc1Oc1cccnc1[N+](=O)[O-],13.1%,
O=C(Nc1nnc(SCC(=O)N2CCOCC2)s1)c1ccccc1,,2.33 µM (active)
O=[N+]([O-])c1ccc(N2CCN(Cc3ccc([N+](=O)[O-])o3)CC2)cc1,5.82%,
COc1ccc(C(=O)N(Cc2ccccc2)c2cccc(C)c2)cc1,-1.63%,
COc1ccc(C(=S)NC2CCCCC2)cc1,8.79%,
CCOC(=O)N=Nc1c2ccccc2c2nc3no[nH]c3nc12,,0.736 µM (active)
N#CC1C=Cc2c(ccc3ccccc23)N1C(=O)c1ccccc1 (stereo unspecified),13.7%,
O=c1cc[nH]c2ccc([N+](=O)[O-])cc12,22.3%,
CC(=NN1CC(=O)NC1=O)c1ccc([N+](=O)[O-])o1,-8.95%,
O=c1c2ccccc2nc(/C=C/c2ccc([N+](=O)[O-])o2)n1CCCO,,3.69 µM (active)
Cc1ccc(OCC(=O)c2cc(C)n(C)c2C)c([N+](=O)[O-])n1,6.59%,
COc1cccc([C@@H]2CC=C(C(=O)O)[C@H](c3ccccc3F)N2S(=O)(=O)c2ccc(C)cc2)c1,8.72%,
CCN(CC)CCCNc1nc2ccccc2c2[nH]c3ccc(OC)cc3c12,,2.61 µM (active)
COc1cc(/C=C/c2ccc3cccc(OC)c3n2)c(OC(C)=O)c([N+](=O)[O-])c1,-5.84%,
Cc1cccc(N2CCN(C(=S)Nc3ccc4nc(N5CCN(C)CC5)cc(C)c4c3)CC2C)c1 (stereo unspecified),,18.5 µM (active)
COc1ccc(C(=O)c2c(C)oc3cc([N+](=O)[O-])c(O)c([N+](=O)[O-])c23)cc1,-8.87%,

Compound,"activity change, negative = cytotoxicity",Potency
O=C(N/N=C/c1ccc([N+](=O)[O-])s1)C(O)c1ccccc1 (stereo unspecified),,13.1 µM (active)
O=C(CCN1C(=O)c2ccccc2C1=O)Nc1ccccc1C(F)(F)F,11.6%,
C=CCn1c(C)cc(C(=O)COC(=O)c2n[nH]c(=O)c3ccccc23)c1C,4.65%,
O=[N+]([O-])c1ccc(O/N=[N+](\[O-])N2CCCCC2)c([N+](=O)[O-])c1,-3.12%,
COc1ccc(C(=O)C(C)OC(=O)CNC(=O)c2ccco2)cc1 (stereo unspecified),-3.75%,
Cc1ccc(CCN=c2c([N+](=O)[O-])nn(-c3ccccc3)n2O)cc1,-4.07%,
Cc1ccc(NC(=S)NNc2ccc([N+](=O)[O-])cc2S(=O)(=O)Nc2ccccc2C(=O)O)cc1C,9.64%,
CC(=O)O[C@@H]1[C@@H](OC(C)=O)[C@H](n2ccc3cc([N+](=O)[O-])ccc32)OC[C@@H]1OC(C)=O,14%,
COc1ccc2c(c1)[n+](=O)c(C(C)=O)c(C)n2[O-],1.41%,
Fc1ccc2cc(-c3ccsc3)ncc2c1,28.3%,
COc1ccc(Cn2cnc([N+](=O)[O-])c2)cc1[N+](=O)[O-],12.6%,
CCC(=O)N1CCN(c2ccccc2NC(=O)c2ccc([N+](=O)[O-])o2)CC1,-5.48%,
O=C(N/N=C/c1ccc([N+](=O)[O-])o1)C1CC1,-6.15%,
Cc1cnc([N+](=O)[O-])n1CCOC(=O)NC(=O)c1ccccc1,,inactive
O=C(Nc1ncc([N+](=O)[O-])s1)c1ccco1,-8.55%,
CN(C)c1ccc2nsnc2c1[N+](=O)[O-],22%,
CC(=O)Nc1ccc(NC(=O)c2c([N+](=O)[O-])cnn2C)cc1,13%,
CC12CCC(C(=O)Nc3ncc([N+](=O)[O-])s3)(OC1=O)C2(C)C (stereo unspecified),-9.04%,
COc1ccc2c3n([n+]([O-])c2c1)CCN=C3c1cc(Cl)c(N)c(Cl)c1,12.3%,
O=C(COc1cccnc1[N+](=O)[O-])Nc1ccc(F)cc1,4.27%,
COc1cc(NC(=O)c2ccc([N+](=O)[O-])o2)ccc1NC(=O)c1cccs1,,14.7 µM (active)
O=C(Nc1ccccc1N1CCN(C(=O)c2ccccc2)CC1)c1ccc([N+](=O)[O-])o1,-28.3%,
Cc1cc(-c2ccc(C)c(S(=O)(=O)N3CCN(c4ccc([N+](=O)[O-])cc4)CC3)c2)on1,-4.43%,
COc1ccc(NC(=O)c2ccco2)c(NC(=O)c2ccc([N+](=O)[O-])cc2)c1,2.61%,
COc1ccccc1NC(=O)COc1cccnc1[N+](=O)[O-],0.838%,
NS(=O)(=O)c1ccc(Nc2ncccc2[N+](=O)[O-])cc1,7.7%,

Compound,"activity change, negative = cytotoxicity",Potency
Cc1cccc(-n2ncc3c(N4CCCC4)ncnc32)c1,,2.07 µM (active)
CC1CCCN(C(=O)c2ccc([N+](=O)[O-])o2)C1 (stereo unspecified),-11.8%,
Cc1ccc(N/C(C(Cl)=C(Cl)Cl)=C(/Cl)[N+](=O)[O-])c(C)c1,2.94%,
O=C(CC12CC3CC(CC(C3)C1)C2)N/N=C/c1ccc([N+](=O)[O-])o1,,16.5 µM (active)
CCN1/C(=C\c2ccc3ccccc3[n+]2CC)Sc2cc(C)ccc21,,4.65 µM (active)
Cc1ccc(OCC(=O)Nc2ccc(C)c(F)c2)c([N+](=O)[O-])n1,-7.99%,
CCN(c1ccccc1)S(=O)(=O)c1cccc(C(=O)OCc2nc3sc(C)c(C)c3c(=O)[nH]2)c1,14.1%,
COc1cccc(NC(=O)COc2cccnc2[N+](=O)[O-])c1,5.3%,
CCOC(=O)c1cc([N+](=O)[O-])sc1NC(=O)CC,1.07%,
CC(C)CNC(=S)NC(=O)c1csc([N+](=O)[O-])c1,-0.544%,
O=[n+]1c2c(n([O-])c3cc(Br)ccc31)CCC2,22.2%,
CC1CCN(c2ccc(-c3ccc(NC(=O)C(F)(F)F)cc3)nn2)CC1,,4.14 µM (active)
O=C(Nc1ccc(Cl)cn1)c1ccccc1[N+](=O)[O-],-0.045%,
Cc1ccccc1N1CCN(Cc2ccc([N+](=O)[O-])o2)CC1,-15.2%,
CC(Oc1cccnc1[N+](=O)[O-])C(=O)Nc1ccc(F)cc1 (stereo unspecified),26.8%,
COCCNC(=O)/C(C#N)=C/c1ccc(O)c([N+](=O)[O-])c1,9.93%,
Cc1ccc(CN=c2c([N+](=O)[O-])nn(-c3cccc(Cl)c3)n2O)cc1,20.9%,
Cc1ccccc1-c1nc2c(=O)n(C)c(=O)nc-2n(C)n1,,3.29 µM (active)
CCCn1c(NC(=O)c2ccc([N+](=O)[O-])o2)nc2ccccc21,-29.1%,
CCOc1cc([N+](=O)[O-])cc(/C=C2/NC(=O)N(Cc3ccccc3F)C2=O)c1O,11.1%,
Cc1ccc([C@H]2C(C(=O)O)=CC[C@@H](c3cccc(Cl)c3)N2S(=O)(=O)c2ccc(C)cc2)cc1,20.3%,
Cc1ncc([N+](=O)[O-])n1CCOC(=O)Nc1ccc([N+](=O)[O-])cc1,9.82%,
CCOc1ccc(NC(=O)C(C)C(Cc2ccc(C)cc2)C(=O)O)cc1 (stereo unspecified),0.187%,
